Experimental findings from PubChem BioAssay (NCATS) are described below.

The structures appear in SMILES notation. Where “and” joins values, the source holds several entries; their conditions need not be identical. Identical values can stand only once. Results filed as inconclusive are left out. Calls of active or inactive are those of the source. Unless noted, calls come from the whole dose curve; as a rule, active = well fitted curve in the direction sought with a large enough effect; inconclusive = small, poorly fitted or top-dose-only effect, or another doubt; inactive = no such curve, though single readings can be large; an effect the other way counts as inactive or inconclusive.

Assay [1] has as its target Alpha-galactosidase A (Homo sapiens) (UniProt P06280). Put plainly: Counterscreen for Glucocerebrosidase Inhibitors: qHTS Assay for Human alpha-Galactosidase at pH 4.5 (AID 992). Note: 0% is about no effect. The procedure, abridged:
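Read-out is 4-methylumbelliferone fluorescence (365 nm excitation, 440 nm emission) after a pH 10 NaOH/glycine stop. Reactions held 2 nM enzyme and 80 uM substrate at pH 4.5 for 20 min at room temperature.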

Assay [2] addresses alpha-glucosidase (Oryza sativa, rice) (UniProt Q653V4). Description: Counterscreen for Glucocerebrosidase Inhibitors: qHTS Assay for Rice alpha-Glucosidase at pH 5.0 (AID 997).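 Note: 0% = full activity with enzyme and -100% = basal without enzyme.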 The essentials: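 Rice alpha-glucosidase (4 nM final) with 400 uM 4-methylumbelliferyl-alpha-D-glucopyranoside in citrate buffer pH 5.0, 20 min at room temperature, stopped at pH 10; fluorescence 365/440 nm, compounds 0.7 nM–77 uM, AC50 from Hill fits.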

Assay [3] is described as follows: qHTS Assay for Lipid Storage Modulators (AID 1519; calls by dose curve; for activity change, negative = inhibition: % is set by controls: 0 for no effect and ±100 for the full control effect). As to conditions: Drosophila S3 cells, BODIPY lipid droplet/cell ratio, laser cytometry, cells loaded with oleic acid. The essentials:
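Cells seeded at 5,000 per well were treated with compounds over a concentration series and loaded with oleic acid (400 uM, as added). Lipid droplet fluorescence (488 nm excitation, 500-530 nm channel) was read by laser-scanning cytometry and normalized to 20 uM Triacsin C.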
A general note: In qHTS, concentration-response curves come from the screen itself.

Assay [4] addresses DNA repair nuclease/redox regulator APEX1 (Homo sapiens) (UniProt P27695). Description: qHTS Validation Assay for Inhibitors of the Human Apurinic/apyrimidinic Endonuclease 1 (APE1) (AID 1705;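 note: TAMRA fluorescence gain over two minutes as APE1 cuts a quenched THF abasic duplex; % is set by controls: 0 for no effect and ±100 for the full control effect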). The essentials: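 Endonuclease activity of human APE1 is followed as dequenching when the enzyme incises a tetrahydrofuran abasic site in a short duplex labelled 5'-TAMRA/3'-BHQ-2 (50 nM final), after 15 min enzyme–compound preincubation at room temperature.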

A short description of assay [5]: Counterscreen for APE1 Inhibitors: Fluorescent Dye Displacement Validation Assay (AID 1707).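 Note: plate controls were ThO with dsDNA and no compound for no effect and ThO without dsDNA for full effect.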 The essentials:
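ThO 250 nM + dsDNA 50 nM (THF abasic site, 5'-TAMRA), Tris-HCl pH7.5/50mM NaCl/2 mM MgCl2/0.01% Tween-20; compounds pin-transferred; ex 480/em 540 nm endpoint. Neutral = no compound; no-DNA ThO wells = negative control.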
A general note: The purpose of a counterscreen is to sort out artefacts and off-target activity.

Assay [6] is described as follows: Cell Viability - LYMP2-025 (AID 976).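 Note: plate controls were DMSO only for no effect and tetraoctylammonium bromide control for full effect.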 The procedure, abridged: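 Human lymphoblastoid LYMP2-025 cells, 2500/well, exposed 24 h at 37 C in complete medium in 1536-well qHTS. Viability as cellular ATP by CellTiter-Glo luminescence; AC50 from Hill fits of concentration-response data.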
A short description of assay [7]: Cell Viability - LYMP2-006 (AID 978). Note: % is set by controls: 0 for no effect and ±100 for the full control effect; nearly all actives have a fitted effect of over 60% in size. The essentials: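 Concentration-dependent loss of intracellular ATP in a human lymphoblastoid line after 24 hr treatment at 37 C was measured by CellTiter-Glo luminescence, with AC50 values obtained from standard Hill-equation modelling.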
A short description of assay [8]: Cell Viability - LYMP2-007 (AID 979).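 Note: cells exposed to compound for 24 h before reading; 0% = DMSO only and the negative end = 92 µM tetraoctylammonium bromide; nearly all actives have a fitted effect of over 60% in size.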 The essentials: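 Human lymphoblastoid LYMP2-007 cells (2500/well) preincubated 5 h at 37 C, then treated 24 h at 37 C in complete medium. Viability by CellTiter-Glo ATP luminescence after 30 min at room temperature; AC50 from Hill fits.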
The nature of assay [9]: Cell Viability - LYMP2-008 (AID 980). Note: % is set by controls: 0 for no effect and ±100 for the full control effect; nearly all actives have a fitted effect of over 60% in size. The essentials: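 LYMP2-008 lymphoblastoid cells (2500/well) plated 5 h, then treated 24 h at 37 C in complete medium. Viability read as intracellular ATP by CellTiter-Glo luminescence after 30 min at room temperature; AC50 from Hill fits.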
Assay [10] in a line: Cell Viability - LYMP2-010 (AID 981). Note: % is set by controls: 0 for no effect and ±100 for the full control effect; nearly all actives have a fitted effect of over 55% in size. The essentials: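 Human lymphoblastoid LYMP2-010 cells (2500/well) treated 24 h at 37 C in complete medium; viability read as intracellular ATP by CellTiter-Glo luminescence. AC50 from Hill fits of concentration-response data; tetraoctylammonium bromide positive control.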
A short description of assay [11]: Cell Viability - LYMP2-012 (AID 982).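 Note: cellular ATP by luciferase luminescence where a drop means cytotoxicity; cells exposed to compound for one day before reading; 0% = DMSO only and full loss = 92 µM tetraoctylammonium bromide; nearly all actives have a fitted effect of over 55% in size.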
The nature of assay [12]: Cell Viability - LYMP2-014 (AID 983).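 Note: plate controls were DMSO only for no effect and 92 µM tetraoctylammonium bromide for full effect; nearly all actives have a fitted effect of over 50% in size.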 The procedure, abridged:
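LYMP2-014 human lymphoblastoid cells, 2500/well, treated 24 h at 37 C in complete medium; viability by CellTiter-Glo ATP luminescence after 30 min at room temperature. AC50 from Hill fits of qHTS concentration-response; tetraoctylammonium bromide positive control.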

Assay [13] in a line: Cell Viability - LYMP2-016 (AID 984). Note: % is set by controls: 0 for no effect and ±100 for the full control effect; nearly all actives have a fitted effect of over 55% in size. The essentials: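 Acute toxicity in a Coriell human lymphoblastoid line is scored as loss of intracellular ATP over 24 h of treatment in complete medium. CellTiter-Glo signal is fitted across concentrations with the Hill equation to give AC50.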
Assay [14] is described as follows: Cell Viability - LYMP2-018 (AID 985).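 Note: compound exposure lasted 24 hr at 37 °C; plate controls were DMSO only for no effect and tetraoctylammonium bromide at 92 µM for full effect; nearly all actives have a fitted effect of over 50% in size.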 The essentials:
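Human lymphoblastoid LYMP2-018 cells, 2500/well, settled 5 hr at 37 C then exposed to compound 24 hr at 37 C; intracellular ATP measured by CellTiter-Glo luminescence. AC50 from Hill-equation concentration-response fits.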

Assay [15] in a line: Cell Viability - LYMP2-020 (AID 986).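 Note: plate controls were DMSO only for no effect and tetraoctylammonium bromide at 92 µM for full effect; nearly all actives have a fitted effect of over 55% in size.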 The essentials:
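Human lymphoblastoid LYMP2-020 cells (2500/well) preincubated 5 h at 37 C, then treated 24 h at 37 C. Viability measured as intracellular ATP by CellTiter-Glo luminescence after 30 min at room temperature; AC50 from Hill fits.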

Assay [16] is described as follows: Cell Viability - LYMP2-022 (AID 987). The essentials:
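LYMP2-022 lymphoblastoid cells (2500/well, complete medium) were treated with compounds for 24 hours at 37 C; intracellular ATP was then read by CellTiter-Glo luminescence after 30 min at room temperature. AC50 values were derived from Hill-equation fits.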

Assay [17] can be described thus: Cell Viability - LYMP2-024 (AID 988).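 Note: plate controls were DMSO only for no effect and 92 µM tetraoctylammonium bromide for full effect; nearly all actives have a fitted effect of over 60% in size.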 The procedure, abridged:
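Human lymphoblastoid LYMP2-024 cells (2500/well) rested 5 hr, then treated with compound for 24 hr at 37 C in complete medium. Viability was measured as intracellular ATP by CellTiter-Glo luminescence. AC50 values came from Hill-equation fits.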

Assay [18] is described as follows: Cell Viability - LYMP1-002 - Assay at 24 hr (AID 993). Note: % is set by controls: 0 for no effect and ±100 for the full control effect. The procedure, abridged: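 Human lymphoblastoid LYMP1-002 cells (2500/well) treated 24 h at 37 °C; viability as intracellular ATP by CellTiter-Glo luminescence. Tetraoctylammonium bromide as positive control; AC50 from Hill-equation fits of qHTS concentration-response.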
Assay [19] can be described thus: Cell Viability - LYMP1-002 - Assay at 40 hr (AID 994). The procedure, abridged:
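LYMP1-002 human lymphoblastoid cells (2500/well, complete medium) were treated with compounds for 40 hr at 37 C. Intracellular ATP was measured by CellTiter-Glo luminescence, and AC50 values came from Hill-equation fits of concentration-response data; tetraoctylammonium bromide was the positive control.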

Where [20] appears, read: measured here: cell count channel max response.
Where [21] appears, read: measured here: lipid channel max response.

DNA repair nuclease/redox regulator APEX1 (Homo sapiens), sequence (P27695 whole entry, looked up): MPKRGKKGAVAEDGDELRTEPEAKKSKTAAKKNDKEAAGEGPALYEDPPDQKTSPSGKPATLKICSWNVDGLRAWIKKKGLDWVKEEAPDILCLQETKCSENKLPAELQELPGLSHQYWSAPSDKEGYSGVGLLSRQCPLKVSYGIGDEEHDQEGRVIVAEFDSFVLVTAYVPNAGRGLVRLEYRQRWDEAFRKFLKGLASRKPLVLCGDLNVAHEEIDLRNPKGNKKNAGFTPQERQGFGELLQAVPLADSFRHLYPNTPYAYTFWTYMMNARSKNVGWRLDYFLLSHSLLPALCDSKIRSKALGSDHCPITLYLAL
Alpha-galactosidase A (Homo sapiens), sequence (P06280 whole entry, looked up): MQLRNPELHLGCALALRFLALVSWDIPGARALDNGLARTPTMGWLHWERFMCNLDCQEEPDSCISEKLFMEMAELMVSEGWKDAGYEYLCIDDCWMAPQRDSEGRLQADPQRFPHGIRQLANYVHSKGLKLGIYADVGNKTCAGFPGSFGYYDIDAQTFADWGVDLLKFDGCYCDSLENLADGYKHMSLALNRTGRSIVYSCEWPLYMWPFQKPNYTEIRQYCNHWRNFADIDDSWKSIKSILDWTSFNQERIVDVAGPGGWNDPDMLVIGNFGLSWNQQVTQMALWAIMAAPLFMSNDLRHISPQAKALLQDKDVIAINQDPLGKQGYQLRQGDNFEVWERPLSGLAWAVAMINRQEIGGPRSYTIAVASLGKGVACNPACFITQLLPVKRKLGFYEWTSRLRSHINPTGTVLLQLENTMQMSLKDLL

Regarding `CNCCCC12CCC(c3ccccc31)c1ccccc12`, the result in assay [1] and in assay [2] was inactive. Also, the activity change, negative = inhibition in assay [3] (at 25.7 µM (top of the series)) is -2.57% (inactive); in [3] (at 57.5 µM (top of the series)) it was -1.14% (inactive) and 2.05% (inactive). Also, the max response in [3] (setting [20]) was -12.7% and 1.78% and 3.8%; in [3] (setting [21]) it was -13.9% and 1.75% and 6.48%. The Potency result in assay [4] and in [5] was “inactive” in each case.

As for `CC12CC3CC(C)(C1)CC(N)(C3)C2`, in assay [3] (at 57.5 µM (top of the series)), the activity change, negative = inhibition was 7.67% (inactive) and 1.43% (inactive). In addition, the max response in assay [3] (setting [20]) was 15.3% and 15.6%; in [3] (setting [21]), 26.5% and 20.5%. In addition, in assay [4], the Potency entry was “inactive”.

Consider `Nc1c2c(nc3ccccc13)CCCC2`, for which the compound was classed as inactive in [6], in [7], in assay [8], in assay [9], in [10] and in assay [11]. For the same compound, the compound was called inactive in assay [12], in assay [13], in [14], in assay [15], in [16] and in [17]. Moreover, the outcome in [1], in assay [18] and in [2] was inactive. Also, the Potency result in assay [19] and in assay [4] was “inactive” in each case. The values for the activity change, negative = inhibition in [3] (at 25.7 µM (top of the series)) and in assay [3] (at 57.5 µM (top of the series)) were 0.95% (inactive) and 2.49% (inactive), respectively. For the same compound, the max response in assay [3] (setting [20]) was -0.801% and 25.5%; in assay [3] (setting [21]) it was -0.834% and 27.2%.

Turning to `CCC1(C)CC(=O)NC1=O` (stereo not given), the activity change, negative = inhibition in assay [3] (at 57.5 µM (top of the series)) was 5.33% (inactive) and 1.46% (inactive). In addition, the max response in assay [3] (setting [20]) is 13.5% and 40.9%; in [3] (setting [21]), 22.9% and 41%. Moreover, the Potency entry in assay [4] was “inactive”.

Regarding `CC[N+](CC)(CC)CCOc1cccc(OCC[N+](CC)(CC)CC)c1OCC[N+](CC)(CC)CC`, the call in [1] and in assay [2] was inactive. Moreover, the Potency result in [4] and in assay [5] was “inactive” in each case.

Regarding `COc1ccc2[nH]cc(CCNC(C)=O)c2c1`, the compound was called inactive in assay [6], in [7], in [8], in [9], in assay [10] and in assay [11]. Further, the compound was classed as inactive in assay [12], in [13], in assay [14], in [15], in assay [16] and in assay [17]. The compound was classed as inactive in [1], in assay [18] and in assay [2]. Moreover, the Potency result in assay [19], in [4] and in [5] was “inactive” throughout. The activity change, negative = inhibition is 1.02% (inactive) in assay [3] (at 25.7 µM (top of the series)); 11.3% (inactive) and -5.62% (inactive) and 7.48% (inactive) in [3] (at 57.5 µM (top of the series)).

With `CC(COc1ccccc1)N(CCCl)Cc1ccccc1` (stereo not given), in assay [18], the compound was classed as inactive. Besides, the Potency result in [19] and in assay [4] was “inactive” each time. Also, the activity change, negative = inhibition in [3] (at 57.5 µM (top of the series)) is 6.18% (inactive). In addition, the figures for the max response in assay [3] (setting [20]) and in [3] (setting [21]) were 11.9% and 23.2%, respectively.

Take `CCc1cccc2c3c([nH]c12)C(CC)(CC(=O)O)OCC3` (stereo not given): the compound was classed as inactive in assay [1] and in assay [2]. Besides, in [3] (at 57.5 µM (top of the series)), the activity change, negative = inhibition is 2.38% (inactive) and -6.74% (inactive). Also, the max response is 1.96% and -60.6% in assay [3] (setting [20]); 5.72% and -61.2% in assay [3] (setting [21]). Also, in assay [4], the Potency result is “inactive”.

In the case of `O=c1c(O)c(-c2ccc(O)c(O)c2)oc2cc(O)cc(O)c12`, the compound was classed as inactive in [1] and in assay [2].

In the case of `O=C(C1CCCCC1)N1CC(=O)N2CCc3ccccc3C2C1` (stereo not given), the result in assay [1] and in assay [2] was inactive. Besides, the activity change, negative = inhibition in assay [3] (at 57.5 µM (top of the series)) is 2.76% (inactive). The max response in assay [3] (setting [20]) is -17.9%; in assay [3] (setting [21]), -16.6%. Besides, in [4], the Potency result was “inactive”.

`Cc1cn([C@H]2C[C@H](N=[N+]=[N-])[C@@H](CO)O2)c(=O)[nH]c1=O`: the compound was classed as inactive in [6], in [7], in [8], in assay [9], in [10] and in [11]. For the same compound, the result in assay [12], in [13], in assay [14], in [15], in assay [16] and in assay [17] was inactive. Also, in assay [18], the compound was classed as inactive. Besides, the Potency result in [19] was “inactive”.
